JMJD2A Tudor inh = inhibitors of human JMJD2A Tudor domain; AlphaScreen JMJD2A-Tudor / H3K4me3 peptide binding; O75164; Potency, µM (highest dose often 114 µM), for the others: top-dose activity change, negative = inhibition, usual class: inhibitors; 390,000 tested, 4.4% active; note: potency is the fitted concentration of half-maximal effect; % is set by controls: 0 for no effect and ±100 for the full control effect; nearly all actives have a fitted effect of over 50% in size
BAZ2B block = inhibitors of human BAZ2B bromodomain. Q9UIF8. AlphaScreen BAZ2B-H3K14Ac peptide displacement. Potency, µM (series often up to 114 µM), without a hit: at the top dose activity change, negative = inhibition, most hits filed as inhibitors. 360,000 tested, 4.4% active; note: potency is the fitted concentration of half-maximal effect; % is set by controls: 0 for no effect and ±100 for the full control effect; nearly all actives have a fitted effect of over 60% in size
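AlphaScreen displacement: compounds (up to 110uM) incubated 30 min at room temperature with a preformed 50 nM BAZ2B/50 nM biotinylated H3K14Ac peptide complex in PBS pH 7.4 with Tween-20. Donor and acceptor beads at 10 ug/mL final added, 20 min light-protected before reading.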
G9a block = G9a (human) methyltransferase inhibition. Q96KQ7. G9a H3K9 monomethylation, AlphaScreen, 2 h. Potency, µM (series often up to 102 µM), without a hit: top-dose activity, negative = inhibition, actives largely listed as inhibitors. 350,000 tested, 8.8% active. AID 504332; note: potency is the fitted concentration of half-maximal effect; % is set by controls: 0 for no effect and ±100 for the full control effect; nearly all actives have a fitted effect of over 75% in size
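AlphaScreen detection with an anti-monomethyl H3K9 antibody quantified product after a 2 h room-temperature reaction containing 500 nM biotinylated H3K9 peptide, 20 µM SAM and 20 nM enzyme, which had been preincubated 15 min with compound.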
HP1b chromo inh = HP1-beta chromodomain-methylated histone interaction inhibition. AlphaScreen HP1-beta / biotin-H3K9me3 peptide binding. 390,000 tested, 0.56% active. Potency, µM (series often up to 114 µM), inactives show top-dose activity change, negative = inhibition, usual class: inhibitors. P83916; note: potency is the fitted concentration of half-maximal effect; nearly all actives have a fitted effect of over 70% in size
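HP1-beta protein (50 nM final) preincubated 30 min at room temperature with biotinylated H3(1-18)K9me3 peptide (50 nM) in PBS pH 7.4, 0.01% Tween-20, then compound added for 30 min. AlphaScreen streptavidin donor/nickel chelate acceptor beads (10 ug/mL final), 30 min dark, luminescence read.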
CtBP-E1A inh = inhibitors of CtBP/E1A interaction; AlphaScreen GST-E1A/His-CtBP binding, 1536-well; active compounds read low; activity change, % (no concentration beside the values); 340,000 tested, 0.49% active; in the data active = activity change below about -65%; inconclusive = mostly about -30% to -63%; note: % is set by controls: 0 for no effect and ±100 for the full control effect
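AlphaScreen with 125 nM GST-E1A and 125 nM His-CtBP (5X stocks) in Tris pH 8.0, 300 mM NaCl, BSA, Tween 20, TCEP. Compounds preincubated 2 h at 37 deg C, then glutathione donor/nickel acceptor beads added for 1 h at 37 deg C in dark.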
Six1-Eya2 blk = inhibitors of human Six1/Eya2 interaction | activity change, % (test concentration not listed) | AlphaScreen GST-Six1/His-Eya2 binding, biochemical; active compounds read low | 360,000 tested, 0.56% active | Q15475+O00167; in the data active = activity change below about -65%; inconclusive = mostly about -30% to -63%; note: % is set by controls: 0 for no effect and ±100 for the full control effect
Target sequence (O00167 whole entry, looked up): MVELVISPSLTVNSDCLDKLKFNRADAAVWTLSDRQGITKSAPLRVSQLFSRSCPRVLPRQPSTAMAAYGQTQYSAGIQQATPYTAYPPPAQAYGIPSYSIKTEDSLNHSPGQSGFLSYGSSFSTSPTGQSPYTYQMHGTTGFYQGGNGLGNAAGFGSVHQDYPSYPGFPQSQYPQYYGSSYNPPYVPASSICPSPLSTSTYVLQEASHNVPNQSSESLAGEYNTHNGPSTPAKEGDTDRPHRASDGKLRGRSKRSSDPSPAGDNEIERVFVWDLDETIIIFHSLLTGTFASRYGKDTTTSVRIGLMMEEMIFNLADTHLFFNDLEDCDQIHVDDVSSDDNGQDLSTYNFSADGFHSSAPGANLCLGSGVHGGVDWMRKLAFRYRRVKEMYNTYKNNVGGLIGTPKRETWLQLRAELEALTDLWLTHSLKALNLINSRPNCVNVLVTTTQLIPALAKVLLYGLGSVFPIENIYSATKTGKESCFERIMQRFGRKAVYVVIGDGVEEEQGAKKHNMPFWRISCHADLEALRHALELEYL
Target sequence (Q15475 whole entry, looked up): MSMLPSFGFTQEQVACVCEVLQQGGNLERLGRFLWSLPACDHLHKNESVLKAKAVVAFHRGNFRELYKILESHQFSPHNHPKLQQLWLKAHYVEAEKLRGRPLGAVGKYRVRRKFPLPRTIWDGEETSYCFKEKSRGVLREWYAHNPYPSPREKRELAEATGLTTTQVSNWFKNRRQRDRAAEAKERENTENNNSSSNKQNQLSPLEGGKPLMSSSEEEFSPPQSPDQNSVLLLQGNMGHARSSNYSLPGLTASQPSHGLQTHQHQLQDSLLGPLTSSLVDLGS
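AlphaScreen with GST-Six1 and His-Eya2 (5X mix: 250 nM and 500 nM), glutathione donor and nickel acceptor beads; buffer 50 mM Tris pH 8.0, 300 mM NaCl, 1 mM TCEP; 1 h at 37 C in the dark.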
Numbers without * were called inactive; ? = inconclusive; . = not tested or not shown; [ ] = dose if it differs, or a comment. Shown are actives, neighbours in structure and some others; about 10% of the full set was active somewhere. Unless noted, calls come from the whole dose curve; as a rule, active = well fitted inhibition curve with a large enough effect; inconclusive = small, poorly fitted or top-dose-only effect; inactive = no such curve, though single readings can be large or run the other way.

SMILES	JMJD2A Tudor inh	BAZ2B block	G9a block	HP1b chromo inh	CtBP-E1A inh	Six1-Eya2 blk
Cc1onc(-c2c(F)cccc2Cl)c1C(=O)Nc1c(C)n(C)n(-c2ccccc2)c1=O	-5%	14%	-48%	18%	9	7
N#Cc1nc(COc2ccc(F)cc2)oc1NCCN1CCOCC1	-22%	?	79µM*	26%	6	2
CC1=CCC2C(=O)N(c3nc4ccccc4n3C)C(=O)C2C1 (stereo unspecified)	56µM*	?	-5%[59 µM]	0%	5	-11
C=CCNc1nc(-c2ccccn2)nnc1-c1ccccc1	35µM*	0.89µM*	47%	46%	-92*	-92*
CC(C(=O)Nc1ccc2c(c1)OCO2)n1cnc2c1c(=O)n(C)c(=O)n2C (stereo unspecified)	-29%	-2%	5%[0.501 µM]	20%	-12	-4
COc1ccc(OC)c(NC2=C(Cl)C(=O)N(Cc3ccccc3)C2=O)c1	14µM*	22µM*	-115%[59 µM]	?	-26	?
O=C(OCC(=O)N1CCCCCC1)c1ccc(Cl)c(S(=O)(=O)N2CCCC2)c1	20µM*	.	7%	?	3	9
CCOC(=O)C1CCN(CC(=O)Nc2cc(C)c3c(=O)oc4ccccc4c3n2)CC1	-10%	-4%	-22%[59 µM]	20%	.	.
O=C(Nc1ccc2oc(-c3cc(Br)ccc3Cl)nc2c1)c1cc2ccccc2o1	-27%	79µM*	?	38%	.	.
O=S(=O)(Nc1cccc(S(=O)(=O)N2CCOCC2)c1)c1ccc2c(c1)OCCO2	-10%	.	21%	12%	0	10
CC1=CC(C)(C)Nc2cc(C)c(C)cc21	50µM*	50µM*	32µM*	?	7	-28
O=C(c1cccc(F)c1)N1CCC2(CC1)CCN(c1ccc(-c3ccccc3)cc1)CC2	.	.	-27%[12.7 µM]	.	.	.
COc1ccc(N2CC(C(=O)Nc3nc4ccc(S(C)(=O)=O)cc4s3)CC2=O)cc1 (stereo unspecified)	-29%	?	28µM*	-12%	-1	-2
Cc1cc(-n2c(SCC(=O)NCc3ccccc3)nc3ccsc3c2=O)ccc1Cl	-12%	1%	3%[59 µM]	18%	.	.
O=C1c2cccc3cccc(c23)C(=O)N1c1ccc(O)cc1	-25%	79µM*	-14%	24%	.	-9
CN(C)c1ccc(N=Nc2ccccc2C(=O)OCC(=O)Nc2ccccc2C(F)(F)F)cc1	7.1µM*	10µM*	10µM*	?	-29	-71*
CCOC(=O)c1ccc(N2C(=O)CC(N(C)CCc3ccc(OC)c(OC)c3)C2=O)cc1 (stereo unspecified)	-7%	-1%	14µM*	40%	0	3
CC1CCC/C(=C\Nc2ccc(C(=O)O)c(O)c2)C1=O (stereo unspecified)	-24%	-13%	45µM*	22%	-3	-15
COc1ccc(-c2nnc(SC(C(=O)c3c[nH]c4ccccc34)c3ccccc3)n2N)cc1OC (stereo unspecified)	?	-39%	8.9µM*	2%	-2	-5
O=C1CN(C(=O)C2CCCCC2)C(c2ccccc2)c2cc(F)ccc2N1 (stereo unspecified)	-28%	-3%	-4%[59 µM]	12%	.	.
CCn1c(C)c(C)c2cc(C(=O)Nc3cccc(Cl)c3)ccc21	-31%[57.1 µM]	-11%[57.1 µM]	79µM*	-8%	-6	-1
Cc1cc(CNC(=O)COC(=O)C2CC3CCCC(C2)C3=O)cc(C)c1O (stereo unspecified)	-3%	.	.	31%	5	4
Cc1ccc2sc(NNC(=O)c3cc(-c4cccs4)nc4ccccc34)nc2c1C	.	5%	32µM*	.	.	.
Cc1cnc(C(=O)OCc2nc3ccsc3c(=O)[nH]2)cn1	56µM*	50µM*	16%[12.7 µM]	-25%	-29	-17
O=C(NCC1CCCO1)/C(=C/c1ccccc1F)NC(=O)c1ccccc1 (stereo unspecified)	-3%	6%	15%	51%	2	1
SMILES	JMJD2A Tudor inh	BAZ2B block	G9a block	HP1b chromo inh	CtBP-E1A inh	Six1-Eya2 blk
CCc1nn(-c2ccccc2)c(N)c1C#N	-8%	12%	9%[59 µM]	10%	-1	6
COc1ccc(Cc2nnc(N/N=C/c3ccc(O)cc3O)[nH]c2=O)cc1OC	14µM*	5µM*	15%[59 µM]	31%	-93*	-88*
CCOC(=O)c1c(C)n(-c2ccccc2)c2ccc(OC(=O)c3ccccc3)cc12	0%	-5%	-3%[59 µM]	34%	.	.
COc1ccccc1C(NC(C)=O)c1cc(Cl)c2cccnc2c1O (stereo unspecified)	?	-13%	18%	36%	?	?
CCCn1c(=O)c2sccc2n2c(CCCC(=O)N3CCN(c4cccc(C)c4C)CC3)nnc12	-15%	?	-4%[59 µM]	42%	.	.
Cc1ccc(S(=O)(=O)N2CCN(C(=O)COc3ccc(Br)cc3)CC2)cc1	-11%	1%	11%[12.7 µM]	-14%	8	3
O=C(Nc1ccccc1C(=O)N1CCN(c2cccc(Cl)c2)CC1)C1=CSCCO1	-34%	71µM*	32%[59 µM]	-7%	-8	-1
O=C(NCc1ccccc1)C12CN(Cc3ccccc3)CC1C(c1cccc([N+](=O)[O-])c1)=NO2 (stereo unspecified)	-22%	?	8.9µM*	16%	.	-20
C=CCn1c(C(C)NC(=O)c2ccccc2C)n[nH]c1=S (stereo unspecified)	7.9µM*	-4%	20µM*	44%	-3	2
COc1cccc(NC(CNS(=O)(=O)c2ccc(Cl)cc2)c2ccccc2)c1 (stereo unspecified)	-34%	-4%	-2%[59 µM]	34%	.	.
CCCCn1c(=O)[nH]c(=O)c2c1nc(-c1ccc(-c3ccccc3Br)o1)n2CC	-19%	-9%	10µM*	16%	2	6
CCCCCCOC1(c2ccccc2)OC(=O)c2ccccc21 (stereo unspecified)	76%	152%	84%[59 µM]	224%	11	44
COc1ccc(CCn2c(=N)c(C(=O)NCc3ccco3)cc3c(=O)n4ccccc4nc32)cc1OC	?	.	.	9%	.	-74*
CCc1c(C)sc(NC(=O)/C=C/C(=O)O)c1C(N)=O	-21%	-8%	35µM*	32%	.	3
C/C(=C\C=C(C#N)C#N)c1cc(C#N)c(N)o1	?	25µM*	20µM*	?	-24	?
O=C(COC(=O)Cc1ccc(S(=O)(=O)N2CCOCC2)s1)NCc1ccccc1	-10%	-7%	?	24%	-1	2
CC(Sc1nc(N2CCOCC2)c2c(c1C#N)CC(C)(C)OC2)C(=O)Nc1ccccc1 (stereo unspecified)	-19%	-5%	5.6µM*	7%	4	6
C(=N\N1CCN(Cc2ccccc2)CC1)/c1ccc(-c2ccccc2)cc1	-22%	-12%	-8%	20%	.	3

Source: PubChem BioAssay
